In the library only some 7.4% were active in any assay of this set; here they are far more common.
Rab9 prom act: activates the Rab9 promoter. Huh7 Rab9 promoter-luciferase reporter, luminescence, 24 h. Potency, µM (titrated, usually from 9.22 µM), for the others: at the highest dose activation, negative = inhibition, most hits filed as activators. hit rate 2.8% among 320,000. AID 485297; note: % of control where 0% means no effect; nearly all actives have a fitted effect of over 60% in size
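Huh7 reporter line, Rab9 promoter upstream of luciferase. Compound exposure 24 h at 37 °C in reduced-serum medium with 10% FBS. Read-out: luminescence.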
FLuc counter: counter-screen for miR-21 project: firefly luciferase inhibitors or activators. P08659. purified FLuc, Km substrates, luminescence inhibition. Potency, µM (doses to about 57.5 µM), for inactives: at the highest dose activity change, negative = inhibition, actives largely listed as inhibitors. hit rate 6.9% among 360,000;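 note: plate controls were vehicle for no effect and reference inhibitor for full effect; nearly all actives have a fitted effect of over 55% in size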
Target sequence (P08659 whole entry, looked up): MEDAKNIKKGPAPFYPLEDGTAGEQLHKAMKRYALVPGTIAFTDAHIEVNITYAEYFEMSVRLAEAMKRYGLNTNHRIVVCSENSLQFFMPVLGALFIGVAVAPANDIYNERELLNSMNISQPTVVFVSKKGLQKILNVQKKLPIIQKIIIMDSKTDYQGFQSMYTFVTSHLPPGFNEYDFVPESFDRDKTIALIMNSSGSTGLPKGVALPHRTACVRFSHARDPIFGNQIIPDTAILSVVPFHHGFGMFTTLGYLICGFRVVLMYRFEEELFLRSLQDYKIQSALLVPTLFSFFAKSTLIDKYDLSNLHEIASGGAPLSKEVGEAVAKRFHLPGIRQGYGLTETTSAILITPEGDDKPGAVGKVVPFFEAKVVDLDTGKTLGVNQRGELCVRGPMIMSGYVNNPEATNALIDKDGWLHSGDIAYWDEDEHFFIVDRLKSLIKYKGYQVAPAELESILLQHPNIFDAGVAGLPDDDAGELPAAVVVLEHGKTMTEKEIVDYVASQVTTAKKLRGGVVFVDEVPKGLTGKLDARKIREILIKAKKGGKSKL
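Purified P. pyralis luciferase, 10 nM final, with Km-level 10 uM D-luciferin and 10 uM ATP in 50 mM Tris acetate pH 7.5, 10 mM Mg acetate, 0.01% Tween-20, 0.05% BSA; 6-point qHTS titration about 60 µM downward; luminescence read.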
NPC1 promoter act: NPC1 promoter activation; AID 485313; Huh7 NPC1 promoter luciferase reporter, 24 h; Potency, µM (highest dose often 9.22 µM), inactives show top-dose activation, actives largely listed as activators; hit rate 2.4% among 320,000; note: % of control where 0% means no effect; nearly all actives have a fitted effect of over 60% in size
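Luciferase expression driven by the NPC1 promoter was measured in stably transfected Huh7 cells after a 24 h compound incubation, using a luciferase reagent and a luminescence read.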
ELG1 genotoxic: genotoxicity induction in ELG1-luciferase HEK293T cells; HEK293T ELG1-luciferase reporter, luminescence, 16 h; Potency, µM (doses to about 46 µM), inactives show at the top dose activity change, positive = activation, most hits filed as activators; hit rate 1.3% among 330,000; AID 504466; note: % of control where 0% means no effect; nearly all actives have a fitted effect of over 60% in size
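Quantitative HTS format in 1536-well plates. HEK293T ELG1-luciferase reporter cells receive test compound and are incubated 16 hr at 37 °C, 5% CO2; ONE-Glo added, 30 min room temperature, then luminescence read.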
SMN2 splice up: enhancers of SMN2 splice variant expression | AID 1458 | HEK293 SMN2-luciferase splicing reporter, luminescence, 30-36 h | hit rate 2.8% among 210,000 | Potency, µM (titrated, usually from 46.1 µM), for inactives: top-dose activity change, positive = activation, actives largely listed as activators; note: % of control where 0% means no effect; nearly all actives have a fitted effect of over 55% in size
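HEK293 cells carry an SMN2 minigene-luciferase reporter in which exon 7 inclusion puts luciferase in frame. Cells were seeded at 2000 cells/well, attached for 10-12 hours, then exposed to compounds for 30-36 hours at 37C before ONE-Glo luminescence.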
* hit, by the source's call; [ ] = remark or other dose. Calls come from the whole dose curve; as a rule, active = well fitted curve in the direction sought with a large enough effect; inconclusive = small, poorly fitted or top-dose-only effect, or another doubt; inactive = no such curve, though single readings can be large; an effect the other way counts as inactive or inconclusive. Potency is the fitted concentration of half-maximal effect.

Cc1ccc(C(=O)Nc2ccc(Oc3ccc(C(=O)O)c(C(=O)O)c3)cc2)cc1C was read as Rab9 prom act -9%, FLuc counter 6µM*, NPC1 promoter act -1%, ELG1 genotoxic 1% and SMN2 splice up 0%.
Screening CSc1cccc(NC(=O)c2cc3c(COC(C)=O)cnc(C)c3oc2=O)c1 returned FLuc counter -1%.
`Cc1nc2cc(-c3cccc(F)c3)nn2c(C)c1CCC(=O)NC1CCCCC1` gave FLuc counter 12µM* and SMN2 splice up -12%.
Screening CS(=O)(=O)c1ccc2nc(NC(=O)c3cccs3)sc2c1 returned Rab9 prom act 0.4µM*, FLuc counter 0.67µM*, NPC1 promoter act 0.4µM*, ELG1 genotoxic 0.92µM* and SMN2 splice up 2.2µM*.
CCCc1ccc2oc(C(=O)NCCc3nc(C(=O)OCC)cs3)c(C)c2c1 was read as Rab9 prom act 2µM*, FLuc counter 13µM*, NPC1 promoter act 4µM* and ELG1 genotoxic 14%.
Screening Cc1nnc(N2CCN(C(=O)Nc3cccc(C(F)(F)F)c3)CC2)c2nn(-c3ccccc3)c(C)c12 returned FLuc counter -9%.
Screening CC(=O)NC(Cc1c[nH]c2ccccc12)C(=O)OCC(=O)Nc1cc(C)on1 (stereo unspecified) returned Rab9 prom act -5%, FLuc counter -1%, NPC1 promoter act 2%, ELG1 genotoxic -1% and SMN2 splice up -12%.
For Cc1ccc(NC(=O)COC(=O)C2(CC(=O)NC(C)C)CCCC2)cc1C the results were ELG1 genotoxic 1%.
Screening COc1ccc(C(=O)N/N=C(/C)c2cccc(NC(=O)C(F)(F)F)c2)cc1 returned Rab9 prom act inconclusive, FLuc counter 11µM*, NPC1 promoter act 3.5µM*, ELG1 genotoxic inconclusive and SMN2 splice up 10µM*.
`COc1ccc(C(=O)C[n+]2ccc(N(C)C)cc2)cc1` gave Rab9 prom act -22%, FLuc counter -1%, NPC1 promoter act -14% and ELG1 genotoxic -11%.
Screening CCCOc1ccc(CSc2ncn[nH]2)cc1 returned Rab9 prom act 26%, FLuc counter 11µM*, NPC1 promoter act 17%, ELG1 genotoxic inconclusive and SMN2 splice up inconclusive.
Screening CCCCc1ccc(-c2csc(/C(C#N)=C\c3ccco3)n2)cc1 returned Rab9 prom act -1%, FLuc counter -23%, NPC1 promoter act -1%, ELG1 genotoxic 1% and SMN2 splice up -25%.
`COc1ccc(C(=O)Nn2c(SCC(=O)NC3CCCCC3)nc3ccccc3c2=O)cc1` gave Rab9 prom act 4µM*, FLuc counter 1.9µM*, NPC1 promoter act 3.5µM*, ELG1 genotoxic inconclusive and SMN2 splice up 29%.
O=C(CSc1ncccn1)N1CCCc2ccccc21 was read as Rab9 prom act -3%, FLuc counter 0%, NPC1 promoter act 0%, ELG1 genotoxic 29% and SMN2 splice up 0%.
O=C(Nc1nc2ccc([N+](=O)[O-])cc2s1)c1c(F)cccc1F was read as Rab9 prom act 19%, FLuc counter 8.5µM*, NPC1 promoter act 23%, ELG1 genotoxic -1% and SMN2 splice up inconclusive.
For COc1ccc(C(=O)Nc2nc3ccccc3[nH]2)cc1OC the results were Rab9 prom act 2.8µM*, FLuc counter 15µM*, NPC1 promoter act 2.8µM*, ELG1 genotoxic inconclusive and SMN2 splice up 11µM*.
`S=c1[nH]nc(-c2ccc3ccccc3n2)o1` gave Rab9 prom act -2%, FLuc counter inconclusive, NPC1 promoter act -1%, ELG1 genotoxic 11% and SMN2 splice up -19%.
`CC(=O)c1ccccc1OC(=O)COc1ccc(Cl)cc1C` gave Rab9 prom act 2%, FLuc counter 17µM*, NPC1 promoter act -4%, ELG1 genotoxic 2% and SMN2 splice up 0%.
Brc1ccc(-c2csc(/N=C/N3CCCC3)n2)cc1 was read as Rab9 prom act inconclusive, FLuc counter 15µM*, NPC1 promoter act 27%, ELG1 genotoxic inconclusive and SMN2 splice up -43%.
For C/C(CC(=O)N1CCN(C=O)CC1)=N\NC(=O)c1cc2ccccc2cc1O the results were Rab9 prom act -5%, FLuc counter 21µM*, NPC1 promoter act -3%, ELG1 genotoxic 0% and SMN2 splice up 16%.
Screening CCCCNC(=O)CSc1nc2ccccc2nc1Cc1ccccc1 returned FLuc counter 0%.
Cc1ccc(Nc2c(-c3ccco3)nc3ccc(C)cn23)cc1 was read as FLuc counter -7% and SMN2 splice up -2%.
Screening CC(/C=N/NC(=O)CSc1n[nH]c(=O)[nH]c1=O)=C\c1ccccc1 returned Rab9 prom act 9%, FLuc counter 15µM*, NPC1 promoter act -3% and ELG1 genotoxic -2%.
For CCOC(=O)c1sc(-c2cccs2)nc1C the results were Rab9 prom act 28%, FLuc counter 17µM*, NPC1 promoter act 10%, ELG1 genotoxic 1% and SMN2 splice up 17%.
`Cc1cc2nc(-c3cccc(NC(=O)c4ccc(Br)o4)c3)oc2cc1C` gave Rab9 prom act 3%, FLuc counter 17µM*, NPC1 promoter act -4%, ELG1 genotoxic 18% and SMN2 splice up -4%.
Screening COc1ccccc1NC(=O)Nc1nc(CC(=O)Nc2cccc(F)c2)cs1 returned Rab9 prom act 8%, FLuc counter 17µM*, NPC1 promoter act -6% and ELG1 genotoxic -9%.
`CCN(CC)CCNC(=S)Nc1ccc(Cl)cc1` gave Rab9 prom act -15%, FLuc counter 1%, NPC1 promoter act -3%, ELG1 genotoxic 0% and SMN2 splice up 24%.
Screening Cc1cccc(-c2nc(SCC(=O)N(C)c3ccccc3)c3c(=O)n(C)c(=O)n(C)c3n2)c1 returned FLuc counter -2%.
For CCc1ccc(NC(=O)C2CCCCC2C(=O)O)cc1 (stereo unspecified) the results were Rab9 prom act -1%, FLuc counter -5%, NPC1 promoter act -2%, ELG1 genotoxic -1% and SMN2 splice up -1%.
For Cc1sc(NC(=O)c2ccco2)c(C(c2cccnc2)N2CCN(c3ccc(F)cc3)CC2)c1C (stereo unspecified) the results were Rab9 prom act -9%, FLuc counter 0%, NPC1 promoter act -14%, ELG1 genotoxic 0.52µM* and SMN2 splice up -68%.
For CC1CCCCN1C(=O)COC(=O)Cc1c[nH]c2ccccc12 (stereo unspecified) the results were ELG1 genotoxic 0%.
Screening CC(C)[C@H](NC(=O)c1ccccc1F)C(=O)OCC(=O)NC1CC1 returned ELG1 genotoxic 1%.
Screening Cc1ccc(CNC(=O)CCCOc2cc(=O)n(C)c3ccccc23)o1 returned Rab9 prom act 0%, FLuc counter -2%, NPC1 promoter act -10%, ELG1 genotoxic inconclusive and SMN2 splice up inconclusive.

Source: PubChem (National Center for Advancing Translational Sciences (NCATS))
